Measurements as given in PubChem BioAssay AID1159580 (chemical genetic matrix, 2015).
“And” between values parts separate entries of the source, which are not always exact repeats. Identical values can stand only once. The campaign covered roughly 5,500 compounds. About 2,000 (36%) were called active. Roughly 18% stayed inconclusive and do not appear here. Rule as the data show it: active = normalized growth mostly below about 0.91 (no sharp cut-off); inconclusive = no clear call, values can overlap the other calls; inactive = mostly above about 0.92. The list shows a part of the results.

Test: chemical genetic growth profiling, strain panel (AID 1159580);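 also: tested at 20 µM; growth read once vehicle control cultures reached saturation at 30 °C; 1 = growth at the plate median or of vehicle wells; lower values mean less growth of the strain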
Conditions: S. cerevisiae deletion strains, growth OD

Measured: normalized growth

CO[C@@H]1[C@@H](OC(N)=O)[C@@H](O)[C@H](Oc2ccc3c(O)c(NC(=O)c4ccc(O)c(CC=C(C)C)c4)c(=O)oc3c2C)OC1(C)C
inactive: locus YAL013W, strain DEP1, active compounds read low 1.02 | locus YAL021C, strain ccr4, active compounds read low 1.03 | locus YAL026C, strain drs2, active compounds read low 1.02 | locus YAL030W, strain snc1, active compounds read low 1.03 | locus YBL061C, strain skt5, active compounds read low 1.02 | locus YBR009C, strain hhf1, active compounds read low 1.02 | locus YBR021W, strain FUR4, active compounds read low 1.04 | locus YBR023C, strain chs3, active compounds read low 1.04 | locus YBR171W, strain sec66, active compounds read low 1.06 | locus YBR229C, strain ROT2, active compounds read low 1.01 | locus YBR231C, strain swc5, active compounds read low 1.04 | locus YBR279W, strain paf1, active compounds read low 1.05 | locus YCL011C, strain gbp2, active compounds read low 1.03 | locus YCL016C, strain dcc1, active compounds read low 1.04 | locus YCL029C, strain bik1, active compounds read low 0.995 | locus YCL061C, strain MRC1, active compounds read low 1.03 | locus YCL069W, strain vba3, active compounds read low 1.03 | locus YCR088W, strain abp1, active compounds read low 1.04 | locus YDL005C, strain med2, active compounds read low 1.04 | locus YDL035C, strain GPR1, active compounds read low 1.01 | locus YDL040C, strain nat1, active compounds read low 1.03 | locus YDL074C, strain BRE1, active compounds read low 0.955 | locus YDL101C, strain DUN1, active compounds read low 1.02 | locus YDL134C, strain PPH21, active compounds read low 1.01 | locus YDL185W, strain tfp1, active compounds read low 0.945 | locus YDL192W, strain arf1, active compounds read low 0.988 | locus YDR001C, strain nth1, active compounds read low 1.03 | locus YDR069C, strain doa4, active compounds read low 1.01 | locus YDR101C, strain arx1, active compounds read low 1.01 | locus YDR137W, strain rgp1, active compounds read low 0.998 | locus YDR150W, strain NUM1, active compounds read low 1.02 | locus YDR159W, strain sac3, active compounds read low 0.98 | locus YDR162C, strain NBP2, active compounds read low 0.968 | locus YDR195W, strain ref2 1.04 | locus YDR297W, strain sur2, active compounds read low 1.03 | locus YDR318W, strain mcm21, active compounds read low 0.991 | locus YDR334W, strain swr1, active compounds read low 1.03 | locus YDR335W, strain msn5, active compounds read low 1.06 | locus YDR388W, active compounds read low 0.991 | locus YDR392W, strain spt3, active compounds read low 0.999 | locus YDR502C, strain sam2, active compounds read low 0.999 | locus YEL003W, strain gim4, active compounds read low 0.999 | locus YEL037C, strain rad23, active compounds read low 1.04 | locus YEL061C, strain CIN8 (second series), active compounds read low 1.02 | locus YEL061C, strain CIN8, active compounds read low 0.992 | locus YER015W, strain faa2, active compounds read low 1.04 | locus YER016W, strain bim1, active compounds read low 1.03 | locus YER110C, active compounds read low 0.985 | locus YER111C, strain swi4, active compounds read low 1.03 | locus YER155C, strain BEM2 (second series), active compounds read low 1.06 | locus YER155C, strain BEM2, active compounds read low 1.04 | locus YER167W, strain BCK2, active compounds read low 1.02 | locus YFR010W, strain ubp6, active compounds read low 1.02 | locus YGL078C, strain dbp3, active compounds read low 0.954 | locus YGL086W, strain mad1, active compounds read low 1.02 | locus YGL167C, strain pmr1, active compounds read low 1.02 | locus YGL173C, strain kem1, active compounds read low 1.05 | locus YGL227W, strain vid30, active compounds read low 1.03 | locus YGL240W, strain doc1, active compounds read low 1.01 | locus YGL248W, strain PDE1, active compounds read low 1.02 | locus YGL253W, strain hxk2, active compounds read low 1 | locus YGR078C, strain PAC10, active compounds read low 1.01 | locus YGR135W, strain pre9, active compounds read low 0.993 | locus YGR229C, strain SMI1, active compounds read low 1.01 | locus YGR252W, strain gcn5, active compounds read low 1.16 | locus YHR013C, strain ard1, active compounds read low 1.05 | locus YHR027C, strain rpn1, active compounds read low 1.04 | locus YHR030C, strain SLT2, active compounds read low 1.02 and 0.882 | locus YHR079C, strain IRE1 (second series), active compounds read low 0.986 | locus YHR079C, strain IRE1, active compounds read low 0.87 | locus YHR094C, strain hxt1, active compounds read low 0.995 | locus YHR129C, strain ARP1, active compounds read low 1 | locus YHR142W, strain chs7, active compounds read low 1.01 | locus YHR200W, strain rpn10, active compounds read low 0.989 | locus YIL066C, strain RNR3, active compounds read low 1.01 | locus YIL073C, strain SPO22, active compounds read low 0.71 | locus YIL125W, strain kgd1, active compounds read low 0.964 | locus YIR030C, strain dcg1, active compounds read low 0.992 | locus YJL092W, strain hpr5, active compounds read low 1.03 | locus YJL095W, strain BCK1 (second series), active compounds read low 1.04 | locus YJL095W, strain BCK1, active compounds read low 1.04 and 0.919 | locus YJL115W, strain asf1, active compounds read low 1.04 | locus YJL129C, strain trk1, active compounds read low 0.971 | locus YJL134W, strain LCB3, active compounds read low 1.01 | locus YJL154C, strain vps35, active compounds read low 1.04 | locus YJL164C, strain tpk1, active compounds read low 1.02 | locus YJL166W, strain qcr8, active compounds read low 1.04 | locus YJL168C, strain set2, active compounds read low 0.988 | locus YJL187C, strain SWE1 (second series), active compounds read low 1.01 | locus YJL187C, strain SWE1, active compounds read low 1.03
